Values without a mark were called inactive. Records with an inconclusive call do not appear. Calls of active or inactive are those of the source. Calls follow the shape of the dose curve; as a rule, active = well fitted curve in the direction sought with a large enough effect; inconclusive = small, poorly fitted or top-dose-only effect, or another doubt; inactive = no such curve, though single readings can be large; an effect the other way counts as inactive or inconclusive.

Experiment [1] is described as follows: UWB1.289 Cancer Cell Toxicity qHTS against the NCATS CANVASS Library (AID 1347347). Also: nearly all actives have a fitted effect of over 60% in size. Also: potency is read from the fitted curve at half-maximal effect. In outline:
(§1)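 Toxicity is measured over 72 h of compound exposure at 37 degrees C under 5% CO2. Each well holds 1000 cells, pre-incubated for 4 hours before dosing across an 11-point range. CellTiter-Glo luminescence gives viability.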
A general note: In qHTS, concentration-response curves come from the screen itself.

Experiment [2] is described as follows: U-118MG Cancer Cell Toxicity qHTS against the NCATS CANVASS Library (AID 1347351). Also: potency is read from the fitted curve at half-maximal effect. The essentials:
as §1

Experiment [3] is described as follows: HPAF-II 24hr Apoptosis Induction qHTS against the NCATS CANVASS Library (AID 1347356). The essentials: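 Using an 11-point qHTS format, HPAF-II cells in DMEM/10% FBS received compounds for 24 h; doxorubicin titration as control. Caspase-3/7 activity quantified by DEVD-luciferase luminescence.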
Experiment [4] in a line: HPAF-II 12hr Apoptosis Induction qHTS against the NCATS CANVASS Library (AID 1347358). The essentials: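 Twelve-hour compound exposure of HPAF-II cells in DMEM with 10% FBS, then luminescent Caspase-Glo 3/7 detection after 15 min at room temperature; doxorubicin control.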
Experiment [5] in a line: KB-8-5-11 Cancer Cell Toxicity qHTS against the NCATS CANVASS Library (AID 1347364). Also: nearly all actives have a fitted effect of over 75% in size. Also: potency is read from the fitted curve at half-maximal effect. In outline:
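Luminescent ATP signal (CellTiter-Glo, 10 min at room temperature) measured cell survival of KB-8-5-11 after 72 hr compound treatment. For confirmation, the cells were also grown with 1uM tariquidar.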

Experiment [6] is described as follows: KB-3-1 Cancer Cell Toxicity qHTS against the NCATS CANVASS Library (AID 1347366). Also: nearly all actives have a fitted effect of over 75% in size. Also: potency is read from the fitted curve at half-maximal effect. The essentials: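 Cytotoxicity toward KB-3-1 cells (500/well, DMEM + 10% FBS) was scored by CellTiter-Glo luminescence following 72 hr exposure at 37C, with bortezomib titrated as control.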
Experiment [7] can be described thus: qHTS for ATAD5 Agonist screened against the NCATS CANVASS Library (AID 1347367).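 Also: luciferase reporter driven by ATAD5 which rises upon DNA damage.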 Also: potency is read from the fitted curve at half-maximal effect. The essentials: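 Genotoxicity was scored as increased ATAD5-luciferase luminescence in HEK293T after 16hr of exposure, with cell viability measured by fluorescence beforehand in the same well.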
Experiment [8] can be described thus: J3T Cancer Cell Toxicity qHTS against the NCATS CANVASS Library (AID 1347371). Also: potency is read from the fitted curve at half-maximal effect. In outline: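 ATP-based cytotoxicity in canine J3T cells: 72 hr exposure at 37C, 11-point titration, CellTiterGlo luminescent detection.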
The target in experiment [9] is Nuclear receptor subfamily 1 group I member 3 (Homo sapiens) (UniProt Q14994). The experiment in a line: qHTS for Constitutive Androstane Receptor (CAR) Antagonist screened against the NCATS CANVASS Library (AID 1347372). Also: potency is read from the fitted curve at half-maximal effect. In outline: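 Antagonist mode: compound added alongside 50 nM CITCO to HepG2-hCAR-CYP2B6 reporter cells, 24hr at 37C. Viability by CellTiter-Fluor fluorescence, then CAR-driven luciferase by ONE-Glo luminescence.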
Nuclear receptor subfamily 1 group I member 3 (Homo sapiens), sequence (Q14994 whole entry, looked up): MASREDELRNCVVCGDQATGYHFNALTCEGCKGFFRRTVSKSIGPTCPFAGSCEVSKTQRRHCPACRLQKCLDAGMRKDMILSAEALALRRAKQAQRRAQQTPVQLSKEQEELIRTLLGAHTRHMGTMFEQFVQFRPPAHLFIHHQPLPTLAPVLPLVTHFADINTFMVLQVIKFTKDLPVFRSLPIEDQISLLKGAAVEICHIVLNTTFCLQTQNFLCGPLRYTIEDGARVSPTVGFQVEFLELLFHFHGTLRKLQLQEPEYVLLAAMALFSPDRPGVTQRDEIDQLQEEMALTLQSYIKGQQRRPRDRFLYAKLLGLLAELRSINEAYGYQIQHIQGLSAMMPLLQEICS

The target is the same in experiment [10]. The experiment in a line: qHTS for Constitutive Androstane Receptor (CAR) Agonist screened against the NCATS CANVASS Library (AID 1347373).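 Also: every well also contained 1.5 µM PK11195 alongside the test compound.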 In outline: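 In an 11-point concentration series, compounds were incubated 24hr with HepG2 cells carrying hCAR and a CYP2B6-2.2kb reporter, with PK11195 at 1.5uM final. A CellTiter-Fluor viability read preceded the ONE-Glo luminescence read.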

Experiment [11] can be described thus: 10-beta competent E. coli microbial cell viability qHTS against the NCATS CANVASS Library (AID 1347376). Also: series mostly up to about 46 µM. In outline: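 Overnight 37C exposure of 10-beta E. coli (0.2 OD) to an 11-point concentration series; ATP-based luminescence after 20 min room-temperature reagent incubation; daunomycin as control.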
A short description of experiment [12]: qHTS for H2AX Agonists against the NCATS CANVASS Library (AID 1347378).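 Also: phospho-H2AX S139 level in CHO-K1 lysates by TR-FRET emission ratio.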 The essentials:
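Signal is the 665/620 nm emission ratio from europium cryptate and d2 antibody pair, rising with S139-phosphorylated H2AX. CHO-K1 cells saw test agents for 3 hr at 37C; detection ran 24 hr at room temperature.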

Experiment [13] in a line: Inflammasome Signaling qHTS Counterscreen: IL-1-beta AlphaLISA counterscreen against the NCATS CANVASS Library (AID 1347381).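 Also: cell-free check with purified IL-1β in medium and no THP-1 cells; series mostly up to about 57 µM.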 In outline: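 Here, no cellular stimulation occurs; compounds in an 11-point series meet 4 pg purified IL-1-beta directly. Bead-based AlphaLISA detection follows (1 h acceptor/antibody, then 30 min donor, dark, room temperature), with excitation at 680 nm.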

Experiment [14] in a line: Cytotoxicity qHTS for assessment of Hepg2 cells membrane integrity screened against the NCATS CANVASS Library (AID 1347387). The essentials:
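Membrane damage in HepG2 monolayers was estimated from released LDH, measured with CytoTox-ONE (ex 560/em 590 nm), after 5 hr treatment across 0.59 nM - 46 uM final.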

The nature of experiment [15]: qHTS assay for small molecule disruptors of mitochondrial membrane potential screened against the NCATS CANVASS Library (AID 1347389). Also: nearly all actives have a fitted effect of over 60% in size. Also: potency is read from the fitted curve at half-maximal effect. In outline: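 Cells (HepG2) seeded the day before received compound or DMSO for 1 hr, then Mito-MPS dye for 30 min at 37C; emission at 590 nm over 535 nm gave the polarization signal.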
A short description of experiment [16]: Secretion counterscreen for inhibitors of the SERCaMP assay screened against the NCATS CANVASS Library (AID 1347390).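 Also: light from luciferase secreted into medium read as a measure of general secretion.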 Also: potency is read from the fitted curve at half-maximal effect. The essentials: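 Natural products are titrated in an 11-point series up to 77 uM onto SH-SY5Y-GLuc STOP cells for 20 h. Secreted reporter activity is measured as coelenterazine-driven luminescence, with Brefeldin A on each plate.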
On the technique in general: The purpose of a counterscreen is to sort out artefacts and off-target activity.

Experiment [17] in a line: qHTS for activators of dead-cell proteases activity screened against the NCATS CANVASS Library (AID 1347392).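 Also: luminescence from protease leaking out of membrane-damaged cells cleaving impermeant substrate; rising signal means more cytotoxicity.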 The essentials:
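Luminescent dead-cell protease readout (AAF-aminoluciferin, 15 min, room temperature) after 5 h compound treatment of HepG2 cells (2000/well, pre-attached 18 h). Eleven concentrations.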

Take `CCC(=O)CCCCC[C@@H]1NC(=O)[C@H]2CCCCN2C(=O)[C@H]([C@@H](C)CC)NC(=O)[C@H](Cc2cn(OC)c3ccccc23)NC1=O`: the Potency in [1] was 2.11 µM (active); in [2], 0.53 µM (active); in [5], 13.2 µM (active); in experiment [6] it was 1.18 µM (active); in experiment [7], 1.86 µM (active); in experiment [8], 5.9 µM (active). For the same compound, the Potency in [9] is 2.34 µM (active). Moreover, the call in experiment [3], in experiment [4], in [10], in [11], in [13] and in experiment [14] was inactive. The Potency entry in [12], in [15], in [16] and in experiment [17] was “inactive” throughout.

Take `CNCCc1ccccc1`: the Potency result in experiment [1], in experiment [2], in [5], in experiment [6], in experiment [7] and in [8] was “inactive” in each case. In addition, the Potency entry in [9], in [12], in experiment [15], in [16] and in experiment [17] was “inactive” throughout. Besides, the call in experiment [3], in experiment [4], in experiment [10], in experiment [11], in experiment [13] and in experiment [14] was inactive.

For the compound `CO[C@@H](/C=C/CC/C=C/C(=O)O)[C@@H](O)[C@H](C)/C=C(\C)[C@@H](O)[C@H](C)C(=O)CCCC1CC(=O)NC(=O)C1`, the Potency result in experiment [1], in experiment [2], in experiment [5], in [6], in experiment [7] and in experiment [8] was “inactive” each time. Further, the Potency result in [9], in experiment [12], in experiment [15], in [16] and in [17] was “inactive” each time. Besides, the outcome in [3], in [4], in [10], in experiment [11], in experiment [13] and in experiment [14] was inactive.

For the compound `O=C(c1ccccc1O)c1[nH]c(Cl)c(Cl)c1-n1c(C(=O)c2ccccc2O)cc(Cl)c1Cl`, the Potency in experiment [1] is 3.75 µM (active); in experiment [2], 6.68 µM (active); in [5], 2.64 µM (active); in experiment [6], 2.35 µM (active); in [8], 2.96 µM (active); in experiment [9], 3.71 µM (active). The Potency is 0.0933 µM (active) in experiment [15] and 19.3 µM (active) in [16]. For the same compound, the compound was classed as inactive in experiment [3], in experiment [4], in experiment [10], in experiment [11], in experiment [13] and in experiment [14]. In addition, the Potency result in experiment [7], in experiment [12] and in [17] was “inactive” throughout.

`CO[C@H](c1ccccc1)[C@H]1NC(=O)C(C)NC(=O)C(C[C@@H](C)CO)N(C)C(=O)[C@@H](C(O)c2cn(C(C)(C)C3CO3)c3ccccc23)NC(=O)C(C(C)C=C(C)C)NC(=O)C(CC(C)C)N(C)C(=O)C(C(C)C)NC1=O` (some centres not stated): the Potency result in experiment [1], in experiment [2], in [5], in experiment [6], in experiment [7] and in experiment [8] was “inactive” throughout. The Potency result in experiment [9], in experiment [12], in experiment [15], in experiment [16] and in experiment [17] was “inactive” throughout. The call in experiment [3], in experiment [4], in experiment [10], in experiment [11], in [13] and in experiment [14] was inactive.

In the case of `CCC[C@H]1CC[C@H]2[C@H](C)CCC[C@H]2N1`, the Potency entry in experiment [1], in [2], in [5], in [6], in experiment [7] and in experiment [8] was “inactive” each time. The Potency result in [9], in experiment [12], in [15], in experiment [16] and in experiment [17] was “inactive” in each case. Also, the call in experiment [3], in [4], in [10], in [11], in [13] and in [14] was inactive.
